About 2,100 (3.2%) of roughly 65,000 compounds showed an effect of 50% or more. The median lay at about -52%. What follows is part of a selection rich in strong results, with near analogues and random picks from the rest.

Drawing on ChEMBL document CHEMBL4513216, “Probing the Open Global Health Chemical Diversity Library for Multistage-Active Starting Points for Next-Generation Antimalarials” (ACS Infect Dis, 2020), this text covers INHIBITION for 35 molecules.

For the assay, the system named is Plasmodium falciparum. In words: Screen against P. falciparum Asexual Blood Stage (ABS), at 5uM. It is filed as functional, Dd2. The conditions noted are these: tested at 5 uM.
As for `CCNC(=O)NC[C@H]1C[C@@H]2CCN1C[C@@H]2c1cc(-c2cccs2)nn1C`, the INHIBITION is recorded as -58.2%. The same measure for `CCS(=O)(=O)N1CCc2c(COCCN(C)C)cncc2C1`: -62.2%; for `Cc1ccccc1CC(=O)N1C[C@@H](O)[C@H](N2CCN(C)CC2)C1`: -87.9%; for `Cc1ccc2c(n1)N(CC1CC1)CCN(Cc1ccco1)C2`: -45.2%. Next, `COc1ccc2ncn(Cc3ncc[nH]3)c(=O)c2c1`: -84.2%; `CN(C)CCN(Cc1cccnc1)C(=O)c1ccn(-c2ccccc2)n1`: 87.4%. The same measure for `Cc1cccc(CN2C[C@@H]3COC[C@]3(COc3cccnc3)C2)n1`: -77.5%; for `CCC(O)(CNCc1cc[nH]n1)c1ccc(Br)cc1` (stereo not given): 76.4%; for `COCC(C)NC(=O)c1cn(C(C)(C)C)c2ncccc12` (stereo not given): -120%. Turning to `CCCN1CC2(CCN(c3ncc(F)cn3)CC2)CC1C(=O)O` (stereo not given), the INHIBITION came out at -31.5%. Next, `CC[C@H](N)Cn1nc(-c2cccs2)oc1=O`: -186%. For the molecule `Cc1cccc(CN2C[C@@H]3CN(Cc4ccoc4)CCO[C@@H]3C2)n1`, the INHIBITION is listed as -60.3%. Next, `O=C(c1ccncc1F)N1C[C@@H]2OCCN(CC3CC3)[C@@H]2C1`: -66.6%; `c1ccc(CO[C@@H]2C[C@H]3CN(c4ncccn4)CCN3C2)cc1`: -95.6%. `Cc1cc(N(C)CCOc2ccccc2F)nc(N)n1`: the INHIBITION was 85.3%. Turning to `Cc1cccc(CN2CCO[C@H]3[C@H](Oc4ccccn4)CC[C@@H]32)n1`, the INHIBITION came out at -7.66%. Next, `CN1CCN(S(=O)(=O)c2ccccc2)Cc2cccnc21`: -41.3%; `CN1CCO[C@@H]2CN(C(=O)c3ccc4ncccc4c3)CC[C@@H]2C1`: -46.1%; `Cc1cc(CNC2(c3ccccc3)CCCCC2)on1`: 9.53%. Next, `O=C1C[C@H]2[C@H](CCN2Cc2ccccn2)N1CC1CC1`: -90.1%; `O=C(Nc1ccc(Cn2cccn2)cc1)N1CCC2(CC1)OCCO2`: -153%. The same measure for `Cc1cccc(S(=O)(=O)NCC(C)N2CCN(C)CC2)c1Cl` (stereo not given): 81.5%.

`CNc1ncccc1C(=O)N1CCN(C)C2(CCN(C)CC2)C1`: the INHIBITION is recorded as -111%.

Turning to `Cc1ccc(NCCCNC(=O)C2CCCN(Cc3ccco3)C2)nc1` (stereo not given), the INHIBITION amounted to 70.6%. The same measure for `CCOc1cccc(CNC(C)c2ccc(-n3ccnc3)cc2)c1O` (stereo not given): 75%; for `CCS(=O)(=O)N1CCN(CCOC)c2ncccc2C1`: -58.7%; for `COc1ccc(F)cc1C(=O)C1CCCN(Cc2ccc(C)s2)C1` (stereo not given): 17%. Regarding `CC1CCC2(CC1)NC(=O)c1cc(Br)ccc1-n1nnnc12` (stereo not given), the INHIBITION was -65.8%. For `Cc1cc(N2CCCN3CCC[C@H]3C2)n2nc(C)c(C)c2n1`, the INHIBITION was determined as 9.89%. For `c1cnn(C[C@@H]2C[C@@H]3CN(CC4CC4)CC[C@@H]3N2c2nccs2)c1`, the INHIBITION is on record as 89.9%. With `O=C(O)[C@@H]1CN(CC(=O)N2CCCCCC2)C[C@H]1c1ccc(F)cc1`, the INHIBITION was -66.2%. Consider `CN(C)C(=O)[C@H]1CC[C@@H]2[C@@H](CCN2Cc2ccccn2)O1`, for which the INHIBITION is on record as -43.5%. Regarding `O=C(c1[nH]nc(C2CC2)c1Cl)N1CCN(S(=O)(=O)c2ccccc2)CC1`, the INHIBITION came to 75.8%.

On to `Cc1cnn(CCNCC(O)c2ccc(C(F)(F)F)cc2)c1` (stereo not given), for which the INHIBITION came to 72.6%.

Regarding `Cc1ncsc1CN1CC[C@H]2C[C@H](c3ccncn3)O[C@@H]2C1`, the INHIBITION is given as -37.3%.
